Source: PubChem BioAssay (several laboratories)
Rows were chosen to be rich in hits. Some 10% of all compounds tested hit in one or more screens of this group.
HCT116 PTEN-null: growth suppression of PTEN-null HCT116, primary screen, cell-based, CellTiter-Glo | viability, % at 10 µM | 140,000 compounds, 1.2% hits | HCT116 PTEN-null viability, 60 h; hits give low values | AID 827, 2007;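 active = viability at or below a set limit, 4 SD under the median of all tested compounds, cut at about 3.7% in these data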;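 note: PTEN knockout HCT116 line with beta catenin targeted HCT116 as companion control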
bCat KO growth: primary screen for growth suppressors in beta-catenin knockout HCT116 cells (colon tumor, human); HCT116 beta-catenin knockout viability, CellTiter-Glo, 60 h; hits give low values; viability, % at 10 µM; 140,000 compounds, 1.5% hits;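 active = viability at or under a set limit, the compound median less 4 SD, cut at about 6% in these data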
Lmaj promast: Leishmania major promastigote growth inhibition, primary screen; Leishmania major promastigotes, resazurin fluorescence viability; inhibition, % at 10 µM; 200,000 compounds, 9% hits; in the data active = inhibition above about 50%;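 note: promastigotes grown with compound for 44 hours at 28 °C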
ROMK primary: ROMK potassium channel modulators, primary screen, cell-based, thallium flux, MLSMR library; ATP-sensitive inward rectifier potassium channel 1 (Homo sapiens), P48048; 130,000 compounds, 2% hits; Tet-inducible ROMK, thallium flux fluorescence; actives lie on both sides; B-score at 10 µM;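 active = signal ratio slope over the read window, or its plate-corrected B-score, at least 3 SD from the plate mean, either direction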;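 note: B-score of the F/F0 ratio slope over 7 to 12 s after thallium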
INS promoter inh: inhibitors of insulin promoter-driven GFP, primary screen, imaging, TRM-6 cells (human fetal islet line), eGFP reporter, cell count | inhibition, % at 2 µM | AID 1273, 2008 | 130,000 compounds, 0.9% hits | reporter expression induced with tamoxifen;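 active = inhibition above the mean plus 3 SD, with well images judged a real hit on visual review, cut at about 60% in these data, passing the limit was not always enough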
p97 inhibitor: inhibitors of human p97 ATPase, primary screen, biochemical | recombinant p97 ATPase, Kinase-Glo ATP luminescence, 3 h | inhibition, % at 8 µM | 220,000 compounds, 0.42% hits | AID 1481, 2009; in the data active = inhibition above about 15%
Target sequence (P55072 whole entry, looked up): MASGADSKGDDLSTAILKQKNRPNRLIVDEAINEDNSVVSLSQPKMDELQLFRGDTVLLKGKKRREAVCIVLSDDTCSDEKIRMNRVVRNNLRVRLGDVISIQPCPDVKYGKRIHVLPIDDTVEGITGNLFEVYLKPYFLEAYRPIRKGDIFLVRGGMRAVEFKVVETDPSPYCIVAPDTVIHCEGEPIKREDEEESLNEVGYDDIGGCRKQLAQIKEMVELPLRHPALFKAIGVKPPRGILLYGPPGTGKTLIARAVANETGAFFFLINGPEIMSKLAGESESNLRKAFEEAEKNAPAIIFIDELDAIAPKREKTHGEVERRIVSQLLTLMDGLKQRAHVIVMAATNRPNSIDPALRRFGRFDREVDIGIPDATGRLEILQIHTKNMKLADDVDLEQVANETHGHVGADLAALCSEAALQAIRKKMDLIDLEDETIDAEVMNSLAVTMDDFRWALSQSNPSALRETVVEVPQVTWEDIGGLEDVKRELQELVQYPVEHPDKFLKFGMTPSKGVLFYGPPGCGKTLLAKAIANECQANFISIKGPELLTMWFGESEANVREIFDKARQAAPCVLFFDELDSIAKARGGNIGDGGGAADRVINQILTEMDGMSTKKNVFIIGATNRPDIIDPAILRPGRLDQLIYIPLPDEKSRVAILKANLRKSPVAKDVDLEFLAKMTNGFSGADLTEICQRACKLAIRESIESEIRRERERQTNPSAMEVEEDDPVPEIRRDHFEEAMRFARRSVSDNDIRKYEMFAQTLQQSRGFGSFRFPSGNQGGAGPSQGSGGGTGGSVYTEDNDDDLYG
Of the large screens only hits and unclear results are named; the others gave an inactive call.

COc1ccccc1C(=O)Nc1onc(C)c1C#N	none (no result: HCT116 PTEN-null, bCat KO growth, INS promoter inh)
CC(=O)N1CCc2cc(Br)cc(S(=O)(=O)NCC3CCCO3)c21 (centres undefined)	none (no result: ROMK primary, INS promoter inh)
CCc1cccc(NC(=O)CN(c2ccc(OC)cc2)S(=O)(=O)c2c(C)n[nH]c2C)c1	none (no result: ROMK primary, INS promoter inh)
CCCc1ccc(Oc2cn[nH]c2-c2ccc(O)cc2O)cc1	Lmaj promast 95.0 (no result: ROMK primary)
CCC(=O)N/N=C/c1ccc(OS(=O)(=O)c2ccccc2)cc1	Lmaj promast 57
Cn1nc(C(=O)NCCOc2ccccc2)c2ccccc2c1=O	none (no result: HCT116 PTEN-null, bCat KO growth)
COc1ccc2[nH]c(=O)c(CN(C(=O)c3ccccn3)c3ccccc3)cc2c1	Lmaj promast 99.8
COc1ccc(C(=O)C2CCCN(Cc3cn[nH]c3-c3ccccc3)C2)cc1OC (centres undefined)	none (no result: HCT116 PTEN-null, bCat KO growth, INS promoter inh)
Cc1ccc(C(=O)O)cc1NC(=O)CSc1ncnc2sc3c(c12)CCC3	none (no result: HCT116 PTEN-null, bCat KO growth, Lmaj promast, ROMK primary, INS promoter inh)
COc1ccc2c(Cl)c(C(=O)NN3CCN(C)CC3)sc2c1	none (no result: HCT116 PTEN-null, bCat KO growth, INS promoter inh)
CC1(C)CC(N2CCCC2)=CC(=[N+]2CCCC2)C1	Lmaj promast 99.3
Cc1ccc(Cl)cc1NC(C#N)c1ccccc1 (centres undefined)	none (no result: HCT116 PTEN-null, bCat KO growth, Lmaj promast, INS promoter inh)
CCOC(=O)N1CCN(C(=O)C2CCCCC2)CC1	none
Cc1c(N2C(=O)c3cccc4cccc(c34)C2=O)cnn1C	none (no result: HCT116 PTEN-null, bCat KO growth, Lmaj promast, ROMK primary, INS promoter inh)
N=c1n(CC(=O)c2ccc([N+](=O)[O-])cc2)c2ccccc2n1Cc1ccc(Cl)cc1	HCT116 PTEN-null 1.6, bCat KO growth 1.3, Lmaj promast 100 (no result: ROMK primary, INS promoter inh)
O=C(COc1ccc2oc(-c3ccccc3)cc(=O)c2c1)Nc1ccccc1	none (no result: ROMK primary, INS promoter inh)
COc1cccc(NC(=S)Nc2cccnc2)c1	Lmaj promast 51
Cc1ccc(-c2csc(NC(=O)CCNC(=O)c3ccccc3Cl)n2)cc1	Lmaj promast 84
Cc1ccc(C(=O)Nc2nc(=O)[nH]s2)cc1	none (no result: HCT116 PTEN-null, bCat KO growth)
CSc1nsc(SCC(=O)Nc2nc3ccccc3s2)n1	Lmaj promast 63
Clc1ccc(COn2nnc3ccccc32)c(Cl)c1	none
O=C(CCC1CCCC1)N1CCN(C2CCCC2)CC1	Lmaj promast 94.2 (no result: ROMK primary)
COC(=O)CC(c1ccc(OC)c(OC)c1)c1ccc(OC)c(OC)c1	none (no result: HCT116 PTEN-null, bCat KO growth, INS promoter inh)
O=c1[nH]ncn1-c1ccc(Br)cc1	none (no result: HCT116 PTEN-null, bCat KO growth, INS promoter inh)
Nc1ccc(O)cc1C(=O)OCC(=O)c1ccc(C2CCCCC2)cc1	Lmaj promast 60
O=c1cc(-c2ccccc2Cl)oc2cc(O)cc(O)c12	none
Cc1ccc(NC(=O)Cc2csc(-c3ccccc3)n2)cc1F	none (no result: ROMK primary, INS promoter inh)
CCN(CC)P(=O)(Nc1ccccc1Br)c1ccc(N(C)C)cc1NC(=O)c1ccco1 (centres undefined)	Lmaj promast 73 (no result: HCT116 PTEN-null, bCat KO growth, ROMK primary)
CC(C)C(O)(CC#CCN1CCCC1)c1ccccc1 (centres undefined)	Lmaj promast 54 (no result: HCT116 PTEN-null, bCat KO growth)
COc1nc(N/N=C/c2ccccc2F)nc(N2CCCCC2)n1	none (no result: ROMK primary)
Cc1ccc(-c2nc(CSc3nc4ccccc4c(=O)n3C)cs2)cc1	Lmaj promast 76 (no result: ROMK primary)
CC(C)[C@H](NS(=O)(=O)c1ccccc1)C(=O)OCC(=O)N1N=C(c2ccc(Cl)cc2)CC1c1ccco1 (some centres undefined)	none (no result: ROMK primary)
COc1cccc(NC(=S)N2CCN(C(c3ccccc3)c3ccccc3)CC2)c1	none
COc1ccc(C2Cc3ccccc3C(=O)O2)cc1 (centres undefined)	none
COCCCNC1=C(Cl)C(=O)c2ccccc2C1=O	none (no result: HCT116 PTEN-null, bCat KO growth, Lmaj promast, ROMK primary, INS promoter inh)
COC(=O)COc1cccc(NC(=O)c2ccccc2)c1	none (no result: ROMK primary, INS promoter inh)
CCC(C(=O)OCC(=O)Nc1cccc(OC)c1)c1ccccc1 (centres undefined)	INS promoter inh 73 (no result: HCT116 PTEN-null, bCat KO growth)
CCOc1ccc(/C=C2\SC(=S)N(CCC(=O)O)C2=O)cc1	none (no result: HCT116 PTEN-null, bCat KO growth, Lmaj promast, ROMK primary, INS promoter inh)
CN1CCN(c2ccccc2NC(=O)c2ccc(-c3ccc(Cl)cc3Cl)o2)CC1	bCat KO growth 5.5, Lmaj promast 99
O=C(COC(=O)c1cnccn1)c1cccc([N+](=O)[O-])c1	none (no result: HCT116 PTEN-null, bCat KO growth, Lmaj promast, ROMK primary, INS promoter inh)
CCc1nc(C)cn1S(=O)(=O)c1cc(Br)ccc1OC	Lmaj promast 67 (no result: ROMK primary, INS promoter inh)
O=C(O)C1C2CC3C(OC(=O)C31)C2Cl (centres undefined)	none
O=C(Nc1ccc(F)cc1)/C(=C1/CCCCCN1)[N+](=O)[O-]	none (no result: HCT116 PTEN-null, bCat KO growth, Lmaj promast, ROMK primary, INS promoter inh)
C=C(C)COc1ccc(-c2[nH]ncc2-c2ccc(OC)cc2)c(O)c1	none (no result: HCT116 PTEN-null, bCat KO growth, Lmaj promast, ROMK primary, INS promoter inh)
COCCn1c(SCC(=O)c2c[nH]c3ccccc23)nnc1-c1ccncc1	Lmaj promast 82.9 (no result: ROMK primary)
Fc1ccc(C(c2ccc(F)cc2)N2CCN(C/C=C/c3ccccc3)CC2)cc1	Lmaj promast 53 (no result: ROMK primary)
CNC(=O)c1ncoc1-c1ccc(Cl)cc1	none (no result: HCT116 PTEN-null, bCat KO growth, Lmaj promast, ROMK primary, INS promoter inh)
O=C(Cn1cc(C(=O)c2ccco2)c2ccccc21)NC1CC1	none (no result: HCT116 PTEN-null, bCat KO growth)
CN(C)c1ccc(C(C(=O)NC(C)(C)C)N(C(=O)c2csnn2)C2CC2)cc1 (centres undefined)	Lmaj promast 53
Cc1cc(C)c(OCCCCNCc2ccccc2)c(Cl)c1	Lmaj promast 97
O=c1oc2ccccc2c(O)c1C=Nc1cccnc1	none (no result: HCT116 PTEN-null, bCat KO growth, INS promoter inh)
COc1ccc(/C=N/Nc2cc(C)nc(N3CCOCC3)n2)cc1	none (no result: HCT116 PTEN-null, bCat KO growth, Lmaj promast, ROMK primary, INS promoter inh)
CCOC(=O)c1c(C)oc2c1c(C=NCC1CCCO1)c(O)c1ccccc12 (centres undefined)	Lmaj promast 98
O=C1C(Nc2ccccc2)=C(N2CCCCC2)C(=O)c2ccccc21	Lmaj promast 97 (no result: ROMK primary)
C[C@H]1[C@H](C)CC[C@]2(C(=O)O)CC[C@]3(C)C(=CC[C@@H]4[C@@]5(C)C[C@@H](O)[C@H](O)C(C)(C)[C@@H]5CC[C@]43C)[C@H]12	none
Cc1cc(Cl)c(OCCOCCN2CCCC(C)C2)c(Br)c1 (centres undefined)	Lmaj promast 99 (no result: HCT116 PTEN-null, bCat KO growth, INS promoter inh)
Cn1c(SCC(=O)N2CCCC2=O)nc2ccccc21	none (no result: HCT116 PTEN-null, bCat KO growth, INS promoter inh)
COC(=O)c1cccc(-c2ccc(C(c3c(C)[nH][nH]c3=O)c3c(C)[nH][nH]c3=O)o2)c1	Lmaj promast 92.4 (no result: HCT116 PTEN-null, bCat KO growth, INS promoter inh)
CCOC(=O)c1c(NC(=O)CN2C(=O)NC(C)(c3ccccc3)C2=O)sc(C)c1C (centres undefined)	Lmaj promast 70
O=C(Cc1ccc(S(=O)(=O)N2CCCC2)s1)Nc1nc2c(s1)CCCC2	Lmaj promast 85
Cc1ccc(NC(=S)NC(C)CCc2ccccc2)cc1C (centres undefined)	Lmaj promast 90
